Experiment [1] in a line: qHTS assay to identify small molecule agonists of the hypoxia (HIF-1) signaling pathway - cell viability counter screen (AID 1224844; calls by dose curve; also: % is scaled to controls: 0 for no effect and ±100 for the full control effect; nearly all actives have a fitted effect of over 50% in size). Summed up:
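Viability counter screen: HRE-bla ME-180 cells plated 5 hrs before compound addition, treated 17 hrs at 37C and 5% CO2, then CellTiter-Glo added after the FRET reporter read; luminescence after 30 min.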
(In general: In qHTS, concentration-response curves come from the screen itself.)

A short description of experiment [2]: qHTS assay to identify small molecule agonists of H2AX (AID 1224845; active = well fitted activation curve with a large enough effect in the signal ratio in the repeat runs, not every such curve was filed as active; the % refers to the signal ratio; also: % is scaled to controls: 0 for no effect and ±100 for the full control effect). In outline:
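Phospho-H2AX Ser139 measured by HTRF (ex 320 nm; em 665 and 620 nm) after 24 hr antibody incubation. Compounds, 15 concentrations, 0.76% DMSO, were applied to CHO-K1 cells for 3hr at 37C before lysis.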

The nature of experiment [3]: qHTS assay to identify small molecule agonists of H2AX - cell viability counter screen (AID 1224847; calls by dose curve; also: top concentration of the series differs between compounds; % is scaled to controls: 0 for no effect and ±100 for the full control effect; nearly all actives have a fitted effect of over 30% in size). Summed up:
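Wild-type CHO-K1 cells (10% FBS medium) were plated overnight at 37C, exposed to compounds at 15 concentrations for 3 hr at 37C (0.76% DMSO final), and viability was read as CellTiter-Glo luminescence after 30 min at room temperature.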

A short description of experiment [4]: qHTS assay to identify small molecule antagonists of the estrogen related receptor (ERR) signaling pathway from Tox21 library (AID 1224848). Also: potency is read from the fitted curve at half-maximal effect; nearly all actives have a fitted effect of over 50% in size. Summed up: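 ERR cell line, 2,000 cells/well. 6 h settle, then compound (DMSO) added; 18 h at 37 C; ONE-Glo luminescence after 30 min RT.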
A short description of experiment [5]: qHTS assay to identify small molecule agonists of the estrogen related receptor (ERR) signaling pathway from Tox21 library (AID 1224849; calls by dose curve; also: % is scaled to controls: 0 for no effect and ±100 for the full control effect; nearly all actives have a fitted effect of over 15% in size). The note with it: ERR reporter cell line, ONE-Glo luciferase, 18 h; at 92.4 µM (top of the series) unless noted. In outline: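 Quantitative HTS in agonist format: NTP ERR cell line, compounds transferred in DMSO after 6 h plating, 18 h incubation at 37 C, ONE-Glo luminescence endpoint.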

Experiment [6] is described as follows: qHTS RealTime-Glo MT Cell Viability Assay in HEK293 cells - 32 hour (AID 1224868). Also: nearly all actives have a fitted effect of over 50% in size. Also: potency is read from the fitted curve at half-maximal effect. In outline:
(§1)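 HEK293 cells seeded with NanoLuc/prosubstrate reagent, rested 5 h at 37 C, then dosed and kept at 37 C up to 40 h. Nonlytic real-time luminescence from viable cells read at 0, 8, 16, 24, 32 and 40 h.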

Experiment [7] can be described thus: A CellTox Green Cytotoxicity Assay to monitor cytotoxicity in HEK293 cells - 0 hour (AID 1224869). Also: % is scaled to controls: 0 for no effect and ±100 for the full control effect; nearly all actives have a fitted effect of over 50% in size. In outline: (§2)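 Dead-cell fluorescence measured kinetically: asymmetric cyanine dye, HEK293, 600 cells/well, 5 h settle, 23 nL cpd/DMSO, 37 C, reads 0–40 h every 8 h.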
Experiment [8] in a line: qHTS RealTime-Glo MT Cell Viability Assay in HepG2 cells - 8 hour (AID 1224873). Also: % is scaled to controls: 0 for no effect and ±100 for the full control effect; nearly all actives have a fitted effect of over 55% in size. Summed up:
(§3)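 Real-time viability: cells seeded at 600 per well together with NanoLuc and cell-permeant prosubstrate, compounds added after 5 h incubation. Luminescence tracked at 0, 8, 16, 24, 32 and 40 h of exposure.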

Experiment [9] can be described thus: qHTS RealTime-Glo MT Cell Viability Assay in HEK293 cells - 40 hour (AID 1224874). Also: nearly all actives have a fitted effect of over 50% in size. Also: potency is read from the fitted curve at half-maximal effect. As to max response: % is scaled to controls: 0 for no effect and ±100 for the full control effect. The conditions noted are these: RealTime-Glo luminescence; max response: active compounds read low. In outline: (§4)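 600 HEK293 cells per well, dispensed already mixed with RealTime-Glo MT reagents. Compound dosing came 5 h later. The same wells were read for luminescence at 0, 8, 16, 24, 32 and 40 h of exposure at 37 C.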

Experiment [10] can be described thus: A CellTox Green Cytotoxicity Assay to monitor cytotoxicity in HepG2 cells - 24 hour (AID 1224878). Also: nearly all actives have a fitted effect of over 45% in size. Also: potency is read from the fitted curve at half-maximal effect. As to Cytotoxicity: % is scaled to controls: 0 for no effect and ±100 for the full control effect. Summed up:
(§5)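 First, HepG2 cells (600/well) mixed with reagent were plated; second, after 5 h at 37 C they received compounds via pintool; third, fluorescence was measured at 0 h through 40 h at 8 h intervals.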

A short description of experiment [11]: A CellTox Green Cytotoxicity Assay to monitor cytotoxicity in HepG2 cells - 40 hour (AID 1224879). Also: nearly all actives have a fitted effect of over 40% in size. Also: potency is read from the fitted curve at half-maximal effect. In outline: as §5
Experiment [12] in a line: qHTS RealTime-Glo MT Cell Viability Assay in HepG2 cells - 24 hour (AID 1224867). Also: nearly all actives have a fitted effect of over 50% in size. Also: potency is read from the fitted curve at half-maximal effect. Summed up:
(§6)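 HepG2 cells (600/well) were dispensed with RealTime-Glo reagents, incubated 5 h at 37 °C, then treated with compounds in DMSO for up to 40 h. Nonlytic NanoLuc luminescence reflecting viable cells was read at each stated time point.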

Experiment [13] is described as follows: qHTS RealTime-Glo MT Cell Viability Assay in HepG2 cells - 40 hour (AID 1224870). Also: nearly all actives have a fitted effect of over 50% in size. Also: potency is read from the fitted curve at half-maximal effect. Summed up:
as §3

A short description of experiment [14]: A CellTox Green Cytotoxicity Assay to monitor cytotoxicity in HEK293 cells - 40 hour (AID 1224871). Also: % is scaled to controls: 0 for no effect and ±100 for the full control effect; nearly all actives have a fitted effect of over 45% in size. Summed up: as §2
A short description of experiment [15]: A CellTox Green Cytotoxicity Assay to monitor cytotoxicity in HEK293 cells - 24 hour (AID 1224875). Also: % is scaled to controls: 0 for no effect and ±100 for the full control effect; nearly all actives have a fitted effect of over 45% in size. Summed up: as §2
The nature of experiment [16]: A CellTox Green Cytotoxicity Assay to monitor cytotoxicity in HepG2 cells - 16 hour (AID 1224876). Also: % is scaled to controls: 0 for no effect and ±100 for the full control effect; nearly all actives have a fitted effect of over 45% in size. Summed up: as §5
The nature of experiment [17]: qHTS RealTime-Glo MT Cell Viability Assay in HepG2 cells - 32 hour (AID 1224877). Also: nearly all actives have a fitted effect of over 55% in size. Also: potency is read from the fitted curve at half-maximal effect. Summed up: as §6
Experiment [18] can be described thus: qHTS RealTime-Glo MT Cell Viability Assay in HEK293 cells - 16 hour (AID 1224872). Summed up: as §1
Experiment [19] in a line: qHTS RealTime-Glo MT Cell Viability Assay in HEK293 cells - 0 hour (AID 1224880). Summed up:
as §4

Values without a mark were called inactive. Inconclusive results are not listed. The source made the active and inactive calls. Unless noted, calls follow the shape of the dose curve; as a rule, active = well fitted curve in the direction sought with a large enough effect in the repeat runs; inconclusive = weak or mixed curves; inactive = no such curve, though single readings can be large; an effect the other way counts as inactive or inconclusive.

Turning to `OCc1cc(C(O)CNCCCCCCOCCCCc2ccccc2)ccc1O` (stereo unspecified), the Potency entry in experiment [1], in [2], in experiment [3], in [7] and in experiment [8] was “inactive” throughout. In addition, the Potency in [4] is 21.1 µM (active); in experiment [6], 21.3 µM (active); in experiment [9] it was 23.9 µM (active); in [10] it was 23.9 µM (active); in experiment [11], 23.9 µM (active). For the same molecule, in experiment [5], the activity change, positive = activation was -29.9% [at 42.5 µM].

With `CC(C)C[C@H]1C(=O)N2CCC[C@H]2[C@]2(O)O[C@](NC(=O)[C@@H]3C=C4c5cccc6[nH]c(Br)c(c56)C[C@H]4N(C)C3)(C(C)C)C(=O)N12`, the Potency entry in experiment [1], in experiment [2], in [3], in experiment [7], in [14] and in experiment [15] was “inactive” throughout. Also, the Potency entry in experiment [16], in experiment [10] and in experiment [11] was “inactive” throughout. Moreover, the Potency in experiment [4] is 14.6 µM (active); in experiment [12], 13.2 µM (active); in experiment [13] it was 14.8 µM (active); in [17], 13.2 µM (active). The activity change, positive = activation in experiment [5] was -64.1% [at 42.5 µM].

Turning to `O=C1C(O)=C(O)C(=O)C(O)=C1O`, the Potency entry in [1], in [2], in experiment [3], in experiment [12], in experiment [6] and in [13] was “inactive” each time. The Potency result in experiment [14], in experiment [18], in [8], in experiment [15], in experiment [16] and in experiment [17] was “inactive” each time. The Potency result in experiment [10], in [11] and in [19] was “inactive” each time. The max response in [9] is -9.06%.

(Values after PubChem BioAssay (Tox21).)
